Bioassay records (PubChem)
Rows were chosen to be rich in hits. Some 3.3% of all compounds tested hit in one or more screens of this group.
PI4K2A inh – qHTS for small molecular inhibitors of PI4K2A; Phosphatidylinositol 4-kinase type 2-alpha (Homo sapiens), Q9BTU6; AID 1346378, 2018; activity change, negative = inhibition, % at 76.9 µM; actives 0.13% (n = 420,000); purified PI4K2A, ADP-Glo luminescence, 1 h; hits give low values; in the data active = activity change below about -50%; inconclusive = mostly about -30% to -49%;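 note: -100% = wells without enzyme as full effect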
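Compounds are screened against recombinant PI4K2A using PI as substrate and ATP, the latter dispensed at 300 microM. Reactions run one hour at ambient temperature before ADP-Glo detection; full inhibition defined by wells lacking enzyme.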
D3 antag – qHTS of D3 Dopamine Receptor Antagonist: qHTS; D(3) dopamine receptor (Homo sapiens), P35462; D3R cells, DiscoveRx beta-arrestin luminescence, antagonist mode; hits give low values; max response, negative = inhibition, %; actives 2.5% (n = 360,000); in the data active = max response below about -50%; inconclusive = no clear call, values can overlap the other calls; note: % is set by controls: 0 for no effect and ±100 for the full control effect
Target sequence (P35462 whole entry, looked up): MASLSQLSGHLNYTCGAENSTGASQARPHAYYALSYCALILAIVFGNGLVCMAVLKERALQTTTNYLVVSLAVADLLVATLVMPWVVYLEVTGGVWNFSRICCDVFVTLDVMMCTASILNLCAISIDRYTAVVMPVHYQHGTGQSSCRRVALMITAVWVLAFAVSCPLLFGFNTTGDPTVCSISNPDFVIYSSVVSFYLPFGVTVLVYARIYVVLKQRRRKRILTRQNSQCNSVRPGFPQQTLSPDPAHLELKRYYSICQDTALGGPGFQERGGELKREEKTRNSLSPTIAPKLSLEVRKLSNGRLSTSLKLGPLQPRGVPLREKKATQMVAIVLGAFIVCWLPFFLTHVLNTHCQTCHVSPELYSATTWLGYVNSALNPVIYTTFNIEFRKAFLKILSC
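Cells expressing the human receptor were seeded at 1500 cells/well, incubated overnight at 37 degrees C in 5% CO2, then exposed to library compounds with dopamine controls for 90 minutes at 37 degrees C before luminescent detection.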
PI5P4K alpha inh – qHTS for Inhibitors of phosphatidylinositol 5-phosphate 4-kinase (PI5P4K) | PI5P4Kalpha enzyme, ADP-Glo luminescence, 60 min; hits give low values | AID 652105, 2013 | Phosphatidylinositol 5-phosphate 4-kinase type-2 alpha (Homo sapiens), P48426 | actives 1.2% (n = 330,000) | max response, %; active = max response of -50% or lower; inconclusive = between -30% and -50%; inactive = -30% or higher; note: value at the top dose of about 77 µM; % is set by controls: 0 for no effect and ±100 for the full control effect
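Single end-point luminescence (ADP-Glo) quantified ADP from PI5P4Kalpha turnover; ATP 5 microM final, 1 h at RT, 0.1% CHAPS and 0.28 mM EGTA in HEPES pH 7.4.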
DRD3 agonist – qHTS of D3 Dopamine Receptor Agonist: qHTS. D(3) dopamine receptor (Homo sapiens), P35462. actives 0.58% (n = 410,000). D3R DiscoveRx beta-arrestin cells, luminescence, 90 min. max activation, %; in the data active = max activation above about 30%; note: 0% is about no effect
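Agonist-mode cell screen: cells plated at 1500/well and incubated overnight at 37 °C, then exposed to library compounds for 90 min at 37 °C. Detection reagent was added for 30–60 min at room temperature, and luminescence was read.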
LDHA inh – qHTS assay for inhibitors of human lactate dehydrogenase. activity change, % (values are at about 110 or 230 µM). AID 1347041, 2019. actives 0.15% (n = 480,000). L-lactate dehydrogenase A chain (Homo sapiens), P00338. purified LDHA, NADH/diaphorase-resazurin fluorescence; hits give low values; in the data active = activity change below about -30%; inconclusive = mostly about -25% to -30%;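 note: plate controls were DMSO wells for no effect and wells without enzyme for full effect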
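Enzyme activity of human lactate dehydrogenase 5 (2 nM; 0.06 mM NADH, 0.2 mM pyruvate, 5 min, RT) is measured via a resazurin/diaphorase fluorescence readout of residual NADH.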
Starred values were filed as active, the others as inactive; u = inconclusive; x = not tested or not shown.

SMILES | PI4K2A inh | D3 antag | PI5P4K alpha inh | DRD3 agonist | LDHA inh
COc1ccc(OC)c(N2CC(C(=O)O)CC2=O)c1 (stereo not given) | x | x | x | x | 3
CC1(C)CC(=O)C2=C(C1)OC(N)=C(C#N)C2CCc1ccccc1 (stereo not given) | -3 | u | 4 | 2 | -1
Fc1ccc(Sc2cc(-c3ccccc3)c3ccccc3n2)cc1 | x | x | x | x | 3
CCN(CC)CCNc1oc(-c2ccccc2)nc1S(=O)(=O)c1ccccc1 | -3 | -76* | 3 | -9 | -5
CC(=O)c1ccc(NC(=O)Cn2ccc3c(Cl)cccc32)cc1 | x | x | x | x | 6
COc1ccc(C(CNC(=O)c2cc3ccccc3cc2OC)N2CCCC2)cc1 (stereo not given) | 4 | -56* | -10 | -10 | -4
Cc1ccc(-c2ccc(=O)n(Cc3noc(C(=O)NCc4cccs4)n3)n2)cc1 | x | x | x | x | -7
Cc1cccc[n+]1CC(=O)Nc1ccccc1 | 4 | 22 | -6 | 0 | -7
Cc1cccc(N2CCN(CCNC(=O)c3cc4c(s3)CS(=O)(=O)C4)CC2)c1C | 0 | 6 | x | 86* | 0
CC(=O)c1ccc(-c2cnc3c(NC=O)cc(-c4ccc(N5CCN(C)CC5)cc4)cn23)cc1 | -9 | 29 | -51* | 2 | 3
Cc1ccc(NC(=O)c2ccc3c(c2)NC(=O)CS3)cc1C | x | x | x | x | 1
COc1cccc(/C=N/Nc2ncnc3scc(-c4ccccc4)c23)c1O | -2 | 46 | 3 | 38* | -2
COc1ccc(Cl)cc1NC(=O)CCCn1c(C)c2cnn(-c3ccccc3)c(=O)c2c1C | -1 | x | x | 42* | 4
Cc1ccc(Cl)cc1-c1cc(C(=O)NCc2cccc(Cl)c2)[nH]n1 | -2 | u | -12 | -15 | -4
Cc1cc(F)ccc1-c1cc(C(=O)NCc2cccs2)[nH]n1 | -4 | -77* | -2 | -22 | -9
COCCn1cnnc1SCC(=O)c1cc(F)ccc1F | x | x | x | x | -1
C/C(=N\NC(=O)c1cccc(F)c1)c1ccc(NC(=O)Cc2ccccc2)cc1 | 0 | 4 | 3 | 2 | -11
O=C1CC(N2CCC(c3nc4ccccc4o3)CC2)C(=O)N1c1cccc(Cl)c1 (stereo not given) | x | x | x | x | 2
CCc1ccc(Nc2n[n+](-c3ccccc3)c(-c3cc(OC)c(OC)cc3Br)s2)cc1 | -3 | -51* | -19 | -9 | -3
O=C(Nc1ccccn1)C(=O)Nc1ccccn1 | -12 | -9 | -20 | 5 | -1
CCCOC(=O)C(C)Oc1ccc2c(=O)c(-c3ccc(Cl)cc3)coc2c1 (stereo not given) | x | x | x | x | -5
C/C=C\C=C\C(=O)N1CC2(CC(c3cccc(NC(=O)CC(c4ccccc4)c4ccccc4)c3)=NO2)C[C@H]1C(N)=O (stereo not given in full) | -19 | 0 | -71* | -20 | 3
Cc1ccc(C)c(N2CCN(C(=O)C3CCCN(S(=O)(=O)c4cccc5nsnc45)C3)CC2)c1 (stereo not given) | -3 | x | x | 16 | -11
N#CCCN1CCN(Cc2cc(-c3ccccc3)ccc2O)CC1 | 3 | -96* | x | -10 | -8
Cc1ccccc1C(=O)NC(C)c1nc(-c2ccccc2C)no1 (stereo not given) | x | x | x | x | 7
SMILES | PI4K2A inh | D3 antag | PI5P4K alpha inh | DRD3 agonist | LDHA inh
CC(C)[C@@H]1Cc2[nH]c(=S)[nH]c(=O)c2[C@H](C)O1 | 0 | -10 | -1 | 7 | 2
O=C(CCN1CCCCCC1)Nc1cccc(Cl)c1 | 3 | -143* | x | -28 | -14
Cc1cccc(N2CCN(CC(=O)NCc3ccccc3)CC2)c1C | -7 | u | -5 | -9 | -5
CC(=O)c1ccc(-c2ccc([C@H]3[C@@H]4C=CCC[C@@]4(C)C(=O)N3Cc3ccccc3)c(F)c2)cc1 | -2 | 0 | 1 | 48* | -3
O=C(Nc1ccc(N2CCOCC2)c(Cl)c1)c1ccccc1Cl | 1 | -53* | -5 | 1 | -5
Cc1cccc(N(C)C(=S)Oc2ccc3c(c2)CCC3)c1 | 3 | x | x | -3 | x
COc1ccc(C2(c3ccc(OC)cc3)C=Cc3c(c(OC)cc4ccccc34)O2)cc1 | x | x | x | x | -4
CCc1cccc(Nc2nc(N)c(C(=O)c3ccccc3)s2)c1 | x | x | x | x | 3
CCCc1cc(C(=O)Oc2ccc(NC(C)=O)cc2)sc1C | x | x | x | x | 2
O=c1oc2ccccc2nc1/C=C(O)/C=C\c1ccccc1 | 0 | -55* | -7 | 2 | 19
CCOc1ccc(CCNC(=O)c2ccc3c(c2)N(Cc2ccc(F)cc2)CCS3)cc1 | 3 | x | x | 0 | 0
CCOc1cc(CN2CCN(C(=O)c3ccco3)CC2)ccc1OC | 10 | u | 5 | 44* | -14
COC(=O)c1ccc2oc(=O)c(S(=O)(=O)c3ccc(OC)cc3)cc2c1 | x | x | x | x | -6
COc1ccc(C2=NOC(Cn3nc(-c4ccccc4)cc3C(=O)NCc3cccc(Br)c3)C2)cc1 (stereo not given) | -3 | 33 | -2 | 34* | -3
CCOC(=O)c1sc(NC(=O)C(C)C)c(C#N)c1C | -6 | -21 | -68* | -10 | -5
COc1ccc(Cl)cc1C(=O)OCC(=O)c1c(N)n(C)c(=O)n(C)c1=O | -71* | 2 | 1 | 3 | -4
N#Cc1ccccc1Cn1cc(/C=N/Nc2ccc([N+](=O)[O-])cn2)c2ccccc21 | -6 | -52* | 14 | -10 | -3
O=C(CNCC1CCCO1)Nc1ccccc1N1CCCCCC1 (stereo not given) | 0 | -62* | -3 | 0 | -16
CN(CCOc1ccccc1)CC(O)COc1ccccc1 (stereo not given) | 1 | -74* | -4 | -11 | -9
CCc1c(C2CC2)ncn1Cc1cccc(-c2ccccc2)c1 | -5 | -95* | -13 | -14 | 4
CC(C)OC(=O)c1cc(NS(=O)(=O)c2ccc3ccccc3c2)cc(C(=O)OC(C)C)c1 | x | x | x | x | -8
O=C1c2ccccc2C(=O)C1c1ccc(O)cc1 | -15 | 10 | 9 | 7 | 2
O=C(COC(=O)CC1Sc2ccccc2NC1=O)Nc1cccc2ccccc12 (stereo not given) | x | x | x | x | -4
CN1C(=O)N(C)C2(c3ccccc3)N(C)C(=O)NC12c1ccccc1 (stereo not given) | -9 | -57* | 2 | -6 | 1
CCOc1ccc(NC(=O)N2c3ccccc3Sc3ccccc32)cc1 | x | x | x | x | 0
SMILES | PI4K2A inh | D3 antag | PI5P4K alpha inh | DRD3 agonist | LDHA inh
CCOC(=O)C1=NOC(C(=O)NCc2ccccc2)(C(=O)c2ccc(OC)cc2)C1 (stereo not given) | 0 | x | x | x | x
O=C(Cn1ncc(Cl)c(Cl)c1=O)c1ccc2c(c1)OCCO2 | 3 | -54* | -25 | -13 | -4
CCOc1ccc(-n2c(=S)sc3c(=O)[nH]c(SCC(=O)NC4CCCCC4)nc32)cc1 | -6 | 10 | -1 | 14 | 1
O=C(CCCN1Cc2ccccc2C1)c1ccc(F)cc1 | 7 | -151* | x | -15 | -3
CCn1nc(C(=O)Nc2nc(C)cs2)c2ccccc2c1=O | x | x | x | x | 7
O=C(Cc1ccccc1)c1ccccc1NC(=O)C1CCCCC1 | x | x | x | x | 7
CSc1ccc(S(=O)(=O)Nc2ccc(F)cc2)cc1 | 2 | -27 | -5 | -6 | -7
